PubChem BioAssay (NCATS)
Inconclusive results are not listed. Entries that show only a call come without a potency. A number with no mark means an inactive call. Calls of active or inactive are those of the source. Calls follow the shape of the dose curve; as a rule, active = well fitted curve in the direction sought with a large enough effect; inconclusive = small, poorly fitted or top-dose-only effect, or another doubt; inactive = no such curve, though single readings can be large; an effect the other way counts as inactive or inconclusive.

What was measured:
[1] = P-glycoprotein substrates identified in KB-8-5-11 adenocarcinoma cell line, qHTS therapeutic library screen (AID 1346987); conditions: KB-8-5-11 (P-gp overexpressing) viability, CellTiter-Glo, 72 h; series mostly up to 44.5 µM; also: nearly all actives have a fitted effect of over 65% in size
Method in brief: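 KB-8-5-11, a colchicine-selected P-gp-overexpressing KB-3-1 subline, was grown without colchicine for the assay. Cells were seeded at 500 cells/well, dosed in concentration-response and incubated 72 h at 37 degree C, 5% CO2. Viability was read by CellTiter-Glo luminescence.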

[2] = tested on: Zika virus NS2B-NS3 protease (unlinked complex); assay: Primary screen GU Rhodamine qHTS for Zika virus inhibitors: Unlinked NS2B-NS3 protease assay (AID 1347159); conditions: Recombinant ZIKV NS2B-NS3 protease, Rhodamine110 substrate fluorescence; series mostly up to 107 µM; also: nearly all actives have a fitted effect of over 60% in size; also: potency is read from the fitted curve at half-maximal effect
Method in brief: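 A qHTS format was used, with compound concentrations ranging up to 114 microM. Each compound was preincubated with 25 nM NS2B-NS3 protease, and the substrate was then added at 1.5 microM. Curves were fitted with a 4-parameter Hill model.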

[3] = tested on: Zika virus NS2B-NS3 protease (linked construct); assay: Primary screen NINDS Rhodamine qHTS for Zika virus inhibitors (AID 1347160); conditions: purified NS2B-NS3 protease, Rhodamine110 substrate fluorescence; series mostly up to 33.1 µM; also: nearly all actives have a fitted effect of over 55% in size
Method in brief: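 Kinetic fluorescence (Ex 480 nm, Em 540 nm) over 15 min with 1.5 microM Rhodamine110 peptide and 25 nM linked protease.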

Compound | Potency [1] | Potency [2] | Potency [3] | outcome [1] | activity change, negative = inhibition [2] | activity change, negative = cytotoxicity [1]
CC(NC(=O)c1ccccc1N)C(=O)O (stereo unspecified) | inactive | inactive | inactive |  |  | 
CC(C)=CCC[C@](C)(O[C@@H]1O[C@H](CO)[C@@H](O)[C@H](O)[C@H]1O)[C@H]1CC[C@]2(C)[C@@H]1[C@H](O)CC1[C@@]3(C)CC[C@H](O)C(C)(C)C3[C@@H](O[C@@H]3O[C@H](CO)[C@@H](O)[C@H](O)[C@H]3O[C@@H]3O[C@@H](C)[C@H](O)[C@@H](O)[C@H]3O)C[C@]12C (stereo partly specified) |  | inactive | inactive | inactive [at 9.29 µM] |  | 
COC(=O)C1=CO[C@@H](O[C@@H]2O[C@H](CO)[C@@H](O)[C@H](O)[C@H]2O)[C@H]2[C@@H]1C=C[C@]21C=C([C@H](C)OC(=O)/C=C/c2ccc(O[C@@H]3O[C@H](CO)[C@@H](O)[C@H](O)[C@H]3O)cc2)C(=O)O1 | inactive | inactive | inactive |  |  | 
CC(C)[C@](O)(c1ccc2cc(OC(F)F)c(OC(F)F)cc2c1)c1cn[nH]n1 | inactive | inactive | inactive |  |  | 
COc1cc(C(C)=O)ccc1O[C@@H]1O[C@H](CO[C@@H]2OC[C@@H](O)[C@H](O)[C@H]2O)[C@@H](O)[C@H](O)[C@H]1O | inactive | inactive | inactive |  |  | 
CC(C)(OC1OC(CO)C(O)C(O)C1O)C1CCC(O)(CO)C2CC(=O)C(C)(O)C2C1 (stereo unspecified) | inactive | inactive | inactive |  |  | 
CC[C@H]1OC(=O)[C@H](C)C(=O)[C@H](C)[C@@H](OC2O[C@H](C)C[C@H](N(C)C)[C@H]2O)[C@@H](C)C[C@@H](C)C(=O)/C=C/[C@]1(C)O (stereo partly specified) | inactive | inactive | inactive |  |  | 
O=C(CCc1ccccc1)c1c(O)c([C@@H]2O[C@H](CO)[C@@H](O)[C@H](O)[C@H]2O)c(O)c([C@@H]2O[C@H](CO)[C@@H](O)[C@H](O)[C@H]2O)c1O | inactive | inactive | inactive |  |  | 
COc1ccc(-n2c(SCC#N)nc3sc4c(c3c2=O)CCCC4)cc1 | inactive | inactive | inactive |  |  | 
C/C=C1\[C@H](O[C@@H]2O[C@H](CO)[C@@H](O)[C@H](O)[C@H]2O)OC=C(C(=O)OCCc2ccc(O)cc2)[C@H]1CC(=O)OCCc1ccc(O)cc1 | inactive | inactive | inactive |  |  | 
CC1(C)CC[C@]2(C(=O)O)[C@H](O)C[C@]3(C)C(=CCC4[C@@]5(C)CC[C@H](O[C@@H]6OC[C@@H](O)[C@H](O)[C@H]6O)[C@@](C)(C(=O)O)C5CC[C@]43C)[C@@H]2C1 (stereo partly specified) | inactive | inactive | inactive |  |  | 
C/C=C(\C)C(=O)OC1CC2C(CC=C3CC(OC4CC(OC)C(OC5CC(OC)C(OC6CC(OC)C(OC7CC(OC)C(OC8CC(OC)C(OC9OC(CO)C(O)C(O)C9O)C(C)O8)C(C)O7)C(C)O6)C(C)O5)C(C)O4)CCC32C)C2(O)CCC(C(C)=O)C12C (stereo unspecified) |  |  | inactive | inactive [at 9.29 µM] | 20.8% [at 19.1 µM] | 
COC(=O)C1=CO[C@@H](O[C@@H]2O[C@H](CO)[C@@H](O)[C@H](O)[C@H]2O)[C@@H]2[C@@H](C(=O)O)CC[C@H]12 | inactive | inactive | inactive |  |  | 
CN[C@H](CNC(=O)N1CCC[C@@H]([C@@H](OCCNC(=O)OC)c2cccc(Cl)c2)C1)C[C@H]1CCCOC1 | inactive | inactive | inactive |  |  | 
CO[C@@H]1[C@]2(O)C(=O)N3/C=C\C(C)(C)c4[nH]c5ccccc5c4/C=C\3C(=O)N2[C@]23[C@H](CO)C(C)(C)N2c2ccccc2[C@]13O | inactive | inactive | inactive |  |  | 
COc1cc(CO)ccc1O[C@@H]1O[C@H](CO)[C@@H](O)[C@H](O)[C@H]1O | inactive | inactive | inactive |  |  | 
CC(C)=C1CC2[C@](C)(CC[C@@H](OC(=O)C3(C)OC3C)[C@@]2(C)O)CC1=O (stereo partly specified) | inactive | inactive | inactive |  |  | 
Cc1onc(-c2ccccc2Cl)c1C(=O)N(C)c1ccc(Cl)cc1 | inactive | inactive | inactive |  |  | 
COc1cc(/C=C/C(=O)OC[C@H]2O[C@@H](OC3OC=C(C(=O)O)C4C(O)CC(C)(O)C34)[C@H](O)[C@@H](O)[C@@H]2O)cc(OC)c1O (stereo partly specified) | inactive | inactive | inactive |  |  | 
O=[N+]([O-])c1cc(Cl)ccc1S(=O)(=O)N1CCN(Cc2ccccc2)CC1 | inactive | inactive | inactive |  |  | 
Fc1cccc(CN(C2=NCCN2)c2c(Cl)cccc2Cl)c1 | inactive | inactive | inactive |  |  | 
CC1=C2CC(=O)C(C)CC/C=C(\C)CC2OC1=O (stereo unspecified) | inactive | inactive | inactive |  |  | 
CC(O)C1CCC2C3CCC4CC(OC5OC(C(=O)O)C(O)C(O)C5O)CCC4(C)C3CCC12C (stereo unspecified) | inactive | inactive | inactive |  |  | 
O=C(Nc1ccc(N2CCC(C(=O)N3CCOCC3)CC2)cc1)c1cnc(Oc2ccccc2)nc1 | inactive | inactive | inactive |  |  | 

Compound | Potency [1] | Potency [2] | Potency [3] | outcome [1] | activity change, negative = inhibition [2] | activity change, negative = cytotoxicity [1]
CC(=O)O[C@@H]1[C@H](O[C@@H]2OC[C@](O)(CO)[C@H]2O)[C@@H](O[C@@H]2O[C@@H](C)[C@H](O)[C@@H](O[C@@H]3O[C@H](CO)[C@@H](O)[C@H](O)[C@H]3O)[C@H]2O)[C@H](OC(=O)[C@]23CCC(C)(C)C[C@H]2C2=CCC4[C@@]5(C)C[C@H](O)[C@H](O[C@@H]6O[C@H](C(=O)O)[C@@H](O)[C@H](O)[C@H]6O)[C@@](C)(C(=O)O)C5CC[C@@]4(C)[C@]2(C)CC3)O[C@@H]1C (stereo partly specified) |  |  | inactive | inactive [at 9.29 µM] | 2.67% [at 19.1 µM] | 
C/C(=C/CO)CC[C@H]1[C@]2(C)C[C@H](O)CC(C)(C)[C@H]2CC[C@]1(C)O | inactive | inactive | inactive |  |  | 
CCC(C)C(N)C(=O)NCCN1CCOCC1 (stereo unspecified) | inactive | inactive | inactive |  |  | 
C=C(CCO)C(=O)OCC1OCC(OC(=O)C(=C)CCO[C@@H]2O[C@H](COC(=O)C(=C)CCO[C@@H]3O[C@H](CO)[C@@H](O)[C@H](O)[C@H]3O)[C@@H](O)[C@H](O)[C@H]2O)C(O)C1O (stereo partly specified) | inactive | inactive | inactive |  |  | 
NC(=O)C(O[C@@H]1O[C@H](CO[C@@H]2O[C@H](CO)[C@@H](O)[C@H](O)[C@H]2O)[C@@H](O)[C@H](O)[C@H]1O)c1ccccc1 (stereo partly specified) | inactive | inactive | inactive |  |  | 
C[C@@H]1CCC2C(C)(C)[C@H](O)[C@H](O)C[C@]2(C)[C@@]12Cc1c(O)cc3c(c1O2)CN(CCCC(=O)O)C3=O (stereo partly specified) | inactive | inactive | inactive |  |  | 
CSCC1OC(n2cnc3c(=O)[nH]cnc32)C(O)C1O (stereo unspecified) | inactive | inactive | inactive |  |  | 
CC1=CC2=C(C)C(=O)[C@](C)(O)[C@H](O)C2=CO1 | inactive | inactive | inactive |  |  | 
C=C(C(=O)O)[C@@H]1CC[C@@]2(C)CCC[C@@](C)(O)[C@@H]2C1 | inactive | inactive | inactive |  |  | 
C=C(C)[C@@H]1CC[C@]2(C(=O)O)CC[C@]3(C)[C@H](CCC4[C@@]5(C)CCC(=O)C(C)(C)C5C(O)C[C@]43C)C12 (stereo partly specified) | inactive | inactive | inactive |  |  | 
COc1cc(C(C)=O)ccc1O[C@@H]1O[C@H](CO)[C@@H](O)[C@H](O)[C@H]1O | inactive | inactive | inactive |  |  | 
COc1cc([C@H]2OC[C@](O)(Cc3ccc(O[C@@H]4O[C@H](CO)[C@@H](O)[C@H](O)[C@H]4O)c(OC)c3)[C@@H]2CO)ccc1O | inactive | inactive | inactive |  |  | 
CC1(C)CCC[C@@]2(C)[C@H]1[C@H](O)C=C(CO)[C@]2(O)CO | inactive | inactive | inactive |  |  | 
Cc1nc2cc(-c3cc(F)cc(C#N)c3)ccc2s1 | inactive | inactive | inactive |  |  | 
CC1=CC23[C@H](C=C(C(=O)O)[C@@H]2COC(=O)[C@]3(O)CO)[C@@H]1C (stereo partly specified) | inactive | inactive | inactive |  |  | 
CC(=O)O[C@@]1(C)[C@@H]2CC(=C(C)C)C(=O)C[C@@]2(C)CC[C@H]1OC(=O)C1(C)OC1C (stereo partly specified) | inactive | inactive | inactive |  |  | 
COc1cc2c(cc1O)C(c1ccc(O)cc1)C(C)C(C)C2 (stereo unspecified) | inactive | 39.8 µM (active) | inactive |  |  | 
COc1cc(Nc2nc3c(s2)CCCC3c2ccccc2)ccc1-n1cnc(C)c1 (stereo unspecified) |  |  | inactive |  | -0.986% [at 19.1 µM] | -10.2% [at 9.29 µM]
C[C@]1(O)CC[C@@H]2C(C(=O)O)=CO[C@@H](O[C@@H]3O[C@H](CO)[C@@H](O)[C@H](O)[C@H]3O)[C@@H]21 | inactive | inactive | inactive |  |  | 
CC1(C)CC[C@]2(C(=O)O[C@@H]3O[C@H](CO)[C@@H](O)[C@H](O)[C@H]3O)CC[C@]3(C)C(=CCC4[C@@]5(C)C[C@H](O)[C@H](O[C@@H]6O[C@H](C(=O)O)[C@@H](O)[C@H](O)[C@H]6O)[C@@](C)(CO)C5CC[C@]43C)C2C1 (stereo partly specified) |  |  | inactive |  | 21.5% [at 19.1 µM] | -7.52% [at 9.29 µM]
COC(=O)[C@]1(C)CCC[C@@]2(C)[C@@H]3CC[C@@H]4C[C@@]3(CC[C@@H]21)C[C@H]4C(=O)O | inactive | inactive | inactive |  |  | 
CC(=O)OCC1OC(OC2COC(OC3COC(OC4C(OC5C(CO)OC(OC6CCC7(C)C(CCC8(C)C7CC=C7C9CC(C)(C)CCC9(C(=O)OC9OC(CO)C(O)C(O)C9OC9OCC(OC%10OCC(O)(CO)C%10O)C(O)C9O)C(O)CC78C)C6(C)C)C(O)C5O)OCC(O)C4O)C(O)C3O)C(O)C2O)C(OC(=O)/C=C/c2ccccc2)C(O)C1OC(C)=O (stereo unspecified) |  |  | inactive |  | 8.67% [at 19.1 µM] | 0.531% [at 5.11 µM]
CC1(C)CC2C3=CCC4[C@@]5(C)CC[C@H](OC6OCC(O)C(OC7OC(CO)C(O)C(O)C7O)C6O)C(C)(C)C5CC[C@@]4(C)[C@]3(C)C[C@H](O)[C@@]2(CO)[C@H](OC(=O)c2ccccc2)C1 (stereo partly specified) |  | inactive | inactive |  |  | -4.21% [at 9.29 µM]
